From PubChem BioAssay (EPA / NIEHS)
Calls of active or inactive are those of the source. How the source made its calls: active means hit-call score of the fitted dose curve at least 0.9, where 1 is the maximum; inactive means score below 0.9.

How the values were obtained:
Conditions in all cases: mRNA level, 48 h; actives raise or lower the signal
[1] = read-out: Lipoprotein lipase (LPL), LPL (gene 4023); assay: LTEA_HepaRG_LPL: Life Technologies and Expression Analysis (LTEA) Assay for Lipoprotein lipase (LPL) using HepaRG (AID 2283515)
Method in brief: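 Differentiated HepaRG cells, plated 48 h, then exposed 48 h in serum-free induction medium to 8 concentrations (top 100 uM, half-log steps) in 0.5% DMSO, duplicate. LPL mRNA measured by qRT-PCR, normalized to ACTB, GAPDH and POLR2A.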

[2] = read-out: MicroRNA 122 (MIR122), gene 406906; assay: LTEA_HepaRG_MIR122: Life Technologies and Expression Analysis (LTEA) Assay for MicroRNA 122 (MIR122) using HepaRG (AID 2283516); further: the transcript read is the microRNA miR-122
Method in brief: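 HepaRG plated 48 h, switched to serum-free induction medium, then treated in duplicate for 48 h (100 uM top, half-log steps, 0.5% DMSO vehicle). RNA isolated, qRT-PCR performed, concentration-response fitted both directions relative to DMSO.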

[3] = read-out: matrix metalloproteinase-10 (MMP10), MMP10 (gene 4319); assay: LTEA_HepaRG_MMP10: Life Technologies and Expression Analysis (LTEA) Assay for matrix metalloproteinase-10 (MMP10) using HepaRG (AID 2283517)
Method in brief: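 Differentiated HepaRG cells in serum-free induction medium exposed 48 h in duplicate to 8-point half-log series up to 100 uM in 0.5% DMSO. mRNA quantified by qRT-PCR, normalised to ACTB, GAPDH, POLR2A; bidirectional fit versus DMSO.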

MYC, MYC (gene 4609) = assay: LTEA_HepaRG_MYC: Life Technologies and Expression Analysis (LTEA) Assay for MYC using HepaRG (AID 2283518)
Method in brief: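 Cells are thawed, plated and cultured 48 h, then treated for 48 h with test chemicals (eight half-log concentrations from 100 uM, 0.5% DMSO vehicle). RNA is isolated and MYC expression quantified by qRT-PCR against three housekeeping genes.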

[4] = read-out: matrix metalloproteinase-3 (MMP3), MMP3 (gene 4314); assay: LTEA_HepaRG_MMP3: Life Technologies and Expression Analysis (LTEA) Assay for matrix metalloproteinase-3 (MMP3) using HepaRG (AID 2283519)
Method in brief: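 HepaRG cells (~100,000/well) in serum-free induction medium were dosed in duplicate for 48 h with an 8-point half-log series from 100 uM, 0.5% DMSO. MMP3 mRNA was quantified by Fluidigm TaqMan qRT-PCR, normalized to three housekeeping genes.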

[5] = read-out: Paternally Expressed 10 (PEG10), PEG10 (gene 23089); assay: LTEA_HepaRG_PEG10: Life Technologies and Expression Analysis (LTEA) Assay for Paternally Expressed 10 (PEG10) using HepaRG (AID 2283520)
Method in brief: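 HepaRG, 48 h post-plating → serum-free induction medium → 48 h chemical exposure (duplicate, 8-pt, max 100 uM, half-log, 0.5% DMSO) → lysis in RLT → TaqMan qRT-PCR for PEG10, ACTB/GAPDH/POLR2A normalisation.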

[6] = read-out: Protein phosphatase 2A (PPP2R4), PTPA (gene 5524); assay: LTEA_HepaRG_PPP2R4: Life Technologies and Expression Analysis (LTEA) Assay for Protein phosphatase 2A (PPP2R4) using HepaRG (AID 2283522)
Method in brief: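 Readout is PPP2R4 transcript level by microfluidic qRT-PCR after 48 h chemical treatment of human HepaRG liver cells. Concentrations spanned 100 uM downward in half-log steps; gain or loss of signal was fitted relative to DMSO.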

[7] = read-out: Phosphatase and tensin (PTEN), PTEN (gene 5728); assay: LTEA_HepaRG_PTEN: Life Technologies and Expression Analysis (LTEA) Assay for Phosphatase and tensin (PTEN) using HepaRG (AID 2283523)
Method in brief: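 HepaRG cells, 48 h after plating, exposed in duplicate for 48 h in serum-free induction medium to 8 half-log concentrations up to 100 uM (0.5% DMSO). PTEN mRNA by qRT-PCR, normalized to ACTB, GAPDH, POLR2A; bidirectional fit versus DMSO.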

[8] = read-out: solute carrier (SLC22A1), SLC22A1 (gene 6580); assay: LTEA_HepaRG_SLC22A1: Life Technologies and Expression Analysis (LTEA) Assay for solute carrier (SLC22A1) using HepaRG (AID 2283524)
Method in brief: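 Differentiated human HepaRG cells in serum-free induction medium, exposed 48 h in duplicate to 8-point half-log series from 100 µM top in 0.5% DMSO. SLC22A1 mRNA by TaqMan qRT-PCR normalized to ACTB, GAPDH, POLR2A; bidirectional fit versus DMSO.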

[9] = read-out: Pyruvate Dehydrogenase Kinase 4 (PDK4), PDK4 (gene 5166); assay: LTEA_HepaRG_PDK4: Life Technologies and Expression Analysis (LTEA) Assay for Pyruvate Dehydrogenase Kinase 4 (PDK4) using HepaRG (AID 2283525)
Method in brief: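 HepaRG cells plated 48 h, then switched to serum-free induction medium and exposed in duplicate for 48 h to 8 half-log concentrations from 100 uM in 0.5% DMSO. PDK4 mRNA measured by qRT-PCR, normalized to ACTB, GAPDH and POLR2A; bidirectional fit versus DMSO.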

[10] = read-out: NAD(P)H dehydrogenase [quinone] 1 (NQO1), NQO1 (gene 1728); assay: LTEA_HepaRG_NQO1: Life Technologies and Expression Analysis (LTEA) Assay for NAD(P)H dehydrogenase [quinone] 1 (NQO1) using HepaRG (AID 2283526)
Method in brief: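 HepaRG, 48 h post-plating → serum-free induction medium → test chemical 48 h (duplicate, 100 uM top, half-log x8, 0.5% DMSO) → RNA isolation → qRT-PCR, ACTB/GAPDH/POLR2A normalization; bidirectional curve fit vs DMSO baseline.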

[11] = read-out: Nuclear factor erythroid 2-related factor 2 (Homo sapiens) (UniProt Q16236); assay: LTEA_HepaRG_NFE2L2: Life Technologies and Expression Analysis (LTEA) Assay for Nuclear factor erythroid 2-related factor 2 (NFE2L2) Transcription Factor using HepaRG (AID 2283527);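 further: TaqMan qRT-PCR transcript level normalised to ACTB GAPDH and POLR2A housekeeping genes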
Method in brief: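 Differentiated human HepaRG cells, serum-free induction medium, exposed 48 h in duplicate to eight half-log concentrations up to 100 uM in 0.5% DMSO. NFE2L2 mRNA by Fluidigm TaqMan qRT-PCR, normalised to ACTB, GAPDH, POLR2A; bidirectional change versus DMSO.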

[12] = read-out: succinate dehydrogenase complex iron sulfur subunit B (SDHB), SDHB (gene 6390); assay: LTEA_HepaRG_SDHB: Life Technologies and Expression Analysis (LTEA) Assay for succinate dehydrogenase complex iron sulfur subunit B (SDHB) using HepaRG (AID 2283528)
Method in brief: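 Readout is SDHB transcript level by qRT-PCR, normalised to three housekeeping genes and fitted bidirectionally against 0.5% DMSO vehicle. Human HepaRG cells were treated for 48 h at up to 100 uM.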

[13] = read-out: solute carrier (SLCO1B1), SLCO1B1 (gene 10599); assay: LTEA_HepaRG_SLCO1B1: Life Technologies and Expression Analysis (LTEA) Assay for solute carrier (SLCO1B1) using HepaRG (AID 2283530)
Method in brief: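 Gain or loss of SLCO1B1 mRNA is fitted against the 0.5% DMSO vehicle in human HepaRG liver cells treated 48 h at up to 100 uM in half-log steps. Expression comes from qRT-PCR normalized to endogenous controls.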

[14] = read-out: sulfotransferase 2A1 (SULT2A1), SULT2A1 (gene 6822); assay: LTEA_HepaRG_SULT2A1: Life Technologies and Expression Analysis (LTEA) Assay for sulfotransferase 2A1 (SULT2A1) using HepaRG (AID 2283531)
Method in brief: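 Cells were plated and cultured 48 h, switched to serum-free induction medium, then dosed in duplicate for 48 h (8 concentrations, max 100 uM). RNA was isolated and SULT2A1 expression measured by qRT-PCR; gain or loss of signal fitted relative to DMSO.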

[15] = read-out: Transforming Growth Factor (TGFA), TGFA (gene 7039); assay: LTEA_HepaRG_TGFA: Life Technologies and Expression Analysis (LTEA) Assay for Transforming Growth Factor (TGFA) using HepaRG (AID 2283532)
Method in brief: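 Differentiated HepaRG cells exposed 48 hours in serum-free induction medium, 0.5% DMSO vehicle, 8-point half-log series from 100 uM, in duplicate. TGFA mRNA by TaqMan qRT-PCR, normalised to ACTB, GAPDH, POLR2A; bidirectional fit versus DMSO.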

[16] = read-out: Transforming Growth Factor (TGFB1), TGFB1 (gene 7040); assay: LTEA_HepaRG_TGFB1: Life Technologies and Expression Analysis (LTEA) Assay for Transforming Growth Factor (TGFB1) Transporter using HepaRG (AID 2283533)
Method in brief: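 Expression change of TGFB1 in human HepaRG cells is measured after a 48 h chemical exposure, up to 100 uM in 0.5% DMSO vehicle. Curves are fitted in both directions relative to the DMSO baseline.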

TIMP1, TIMP1 (gene 7076) = assay: LTEA_HepaRG_TIMP1: Life Technologies and Expression Analysis (LTEA) Assay for TIMP1 using HepaRG (AID 2283534);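 further: TaqMan qRT-PCR signal normalized to ACTB GAPDH and POLR2A housekeeping genes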
Method in brief: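 We dosed human liver HepaRG cultures for 48 hours with up to 100 uM test chemical and measured TIMP1 expression by qRT-PCR. Activity in either direction is fitted relative to the 0.5% DMSO vehicle.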

[17] = read-out: Nuclear factor NF-kappa-B p105 subunit (Homo sapiens) (UniProt P19838); assay: LTEA_HepaRG_NFKB1: Life Technologies and Expression Analysis (LTEA) Assay for Nuclear Factor Kappa B Subunit 1 (NFKB1) using HepaRG (AID 2283521);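 further: TaqMan qRT-PCR transcript normalised to ACTB GAPDH and POLR2A housekeeping genes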
Method in brief: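 HepaRG, 48 h exposure; 8-pt half-log series from 100 uM in 0.5% DMSO; duplicates. Readout: NFKB1 mRNA by qRT-PCR (Fluidigm arrays), housekeeping-normalized. Gain/loss fit vs DMSO baseline.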

Measured: outcome

Sequence of Nuclear factor erythroid 2-related factor 2 (Homo sapiens) (Q16236 whole entry, looked up): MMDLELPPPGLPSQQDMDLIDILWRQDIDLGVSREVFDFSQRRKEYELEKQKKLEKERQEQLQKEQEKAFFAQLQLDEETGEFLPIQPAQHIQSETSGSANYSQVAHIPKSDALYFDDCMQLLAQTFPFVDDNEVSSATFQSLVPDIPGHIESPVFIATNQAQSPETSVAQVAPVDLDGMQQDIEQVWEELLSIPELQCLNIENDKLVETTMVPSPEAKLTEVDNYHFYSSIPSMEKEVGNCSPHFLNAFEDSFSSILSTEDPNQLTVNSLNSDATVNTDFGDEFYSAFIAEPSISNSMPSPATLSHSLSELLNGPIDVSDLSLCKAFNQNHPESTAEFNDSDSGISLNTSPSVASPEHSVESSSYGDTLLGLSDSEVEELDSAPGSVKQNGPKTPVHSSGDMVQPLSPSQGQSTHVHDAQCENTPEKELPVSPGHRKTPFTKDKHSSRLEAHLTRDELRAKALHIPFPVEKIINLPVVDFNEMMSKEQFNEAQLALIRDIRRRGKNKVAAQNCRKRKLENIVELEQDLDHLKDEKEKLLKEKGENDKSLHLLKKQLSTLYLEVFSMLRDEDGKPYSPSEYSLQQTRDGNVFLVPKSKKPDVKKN
Sequence of Nuclear factor NF-kappa-B p105 subunit (Homo sapiens) (P19838 whole entry, looked up): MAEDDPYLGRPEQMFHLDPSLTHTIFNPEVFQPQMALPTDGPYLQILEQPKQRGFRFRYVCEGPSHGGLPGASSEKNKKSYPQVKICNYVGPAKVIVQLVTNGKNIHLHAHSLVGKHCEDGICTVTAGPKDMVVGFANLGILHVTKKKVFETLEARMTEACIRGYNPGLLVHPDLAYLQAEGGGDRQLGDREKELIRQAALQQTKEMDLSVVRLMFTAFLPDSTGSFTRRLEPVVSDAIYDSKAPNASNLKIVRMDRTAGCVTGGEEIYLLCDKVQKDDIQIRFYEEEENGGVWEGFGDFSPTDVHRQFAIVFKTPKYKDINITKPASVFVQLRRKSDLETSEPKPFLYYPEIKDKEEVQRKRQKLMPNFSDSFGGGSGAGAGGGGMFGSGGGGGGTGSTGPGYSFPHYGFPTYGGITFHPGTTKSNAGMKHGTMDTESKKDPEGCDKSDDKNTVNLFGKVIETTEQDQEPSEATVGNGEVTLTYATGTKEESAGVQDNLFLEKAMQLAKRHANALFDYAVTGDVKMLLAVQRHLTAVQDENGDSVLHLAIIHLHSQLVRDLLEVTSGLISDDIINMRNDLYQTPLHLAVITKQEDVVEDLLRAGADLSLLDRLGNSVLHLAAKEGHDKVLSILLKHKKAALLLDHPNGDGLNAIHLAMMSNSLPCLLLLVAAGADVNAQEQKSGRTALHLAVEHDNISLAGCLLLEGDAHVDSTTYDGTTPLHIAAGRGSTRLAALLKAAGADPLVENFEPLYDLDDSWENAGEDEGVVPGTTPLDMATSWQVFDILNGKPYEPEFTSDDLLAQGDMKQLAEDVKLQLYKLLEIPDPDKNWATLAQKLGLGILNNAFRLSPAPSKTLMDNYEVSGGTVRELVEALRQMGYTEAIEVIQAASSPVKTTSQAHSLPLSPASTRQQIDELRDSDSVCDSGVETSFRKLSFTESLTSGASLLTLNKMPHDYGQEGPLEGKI

CCCCCCCCCCCO
not listed: [17]
inactive: all other assays above

CCCCCCCC[Si](OCC)(OCC)OCC
not listed: [3] | [15]
inactive: all other assays above

CN1C(=O)CC[C@H]1c1cccnc1
not listed: MYC, MYC (gene 4609) | [9] | [15] | [17]
inactive: all other assays above
